Here are results for 9 molecules from PubChem BioAssay (NCI).

The structures appear in SMILES notation. The panel holds about 83,000 compounds, 20% with a hit somewhere; the sample as a whole holds those more often.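 Each cell line was grown in a 96-well plate and treated with one concentration of compound for 48 hours. Values below 10 were considered active.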 Values without a mark were called inactive.

This assay relates to COLO 205 colon. The assay is described as follows: NCI-60 one-dose screen, 48 h (100 = growth as untreated, 0 = no growth, -100 = all killed). The settings on record: 10 µM unless noted.
As for `Cc1ccc2c(n1)C(=O)C(Br)=C(CC(C)C)C2=O`, the growth was 78.5%. As for `CC(C)COc1nc2c(c(=O)n(C)c(=O)n2C)n1C`, the growth was 109%. Turning to `Cc1ccccc1/C=C/C(=O)c1cccc(OCCCCOc2cccc(C(=O)/C=C/c3ccccc3C)c2)c1`, the growth was 106%.

For the molecule `COc1ccc2cc1Oc1ccc(cc1)C[C@H]1c3c(cc4c(c3Oc3cc5c(cc3OC)CCN(C)[C@@H]5C2)OCO4)CCN1C`, the growth was 109%. In the case of `CCOC(=O)c1csc(NC(=O)COc2ccc(/C=C3\Oc4ccccc4C3=O)cc2)n1`, the growth is 112%.

As to `CC(C)C1=NOC(=O)C1=Cc1cn(-c2ccccc2)nc1-c1ccc(F)cc1`, the growth was 94.4%. On to `CCOC(=O)C/C(=N\Nc1cc(=O)[nH]c2ccc(Br)cc12)C(=O)OCC`, for which the growth was 107%. Turning to `Cc1cc(=O)n(C(=O)Nc2ccccc2Cl)c2cc(O)ccc12`, the growth was 100%.

In the case of `CSc1nnc(-c2cc3c([nH]c4ccccc43)c(-c3cccc(O)c3)n2)n1-c1ccccc1`, the growth was 85.3%.
